# Results published in the supplement of paper PMC12024424.
# Counter-ions that a name gives are not always drawn.
# Test system: Staphylococcus aureus Sa2 (MRSA, cystic fibrosis isolate)
# Assay: growth reduction vs untreated control (OD550); higher = stronger antibacterial activity
# Settings: 0.1 mM; 24 h
# Protocol: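 Single-dose screen of the MedChem Express Drug Repurposing Library (0.1 mM, 1% DMSO) against planktonic MRSA S. aureus Sa2 (CF isolate) in TSB in 96-well plates, 37 °C aerobic, 24 h. Assays were run in triplicate and repeated twice.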
row,SMILES,growth reduction [%]
1,CCNC1=Nc2ccc(Cl)cc2C(C)(c2ccccc2)O1 (stereo not drawn) [Etifoxine],100
2,Fc1ccc(C(OCCN2CCN(CCCc3ccccc3)CC2)c2ccc(F)cc2)cc1 [Vanoxerine (dihydrochloride)],100
3,COc1cccc2c1cc([N+](=O)[O-])c1c(C(=O)O)cc3c(c12)OCO3 [Aristolochic acid A],95.3
4,Cc1cc2c(C(C)C)c(O)c(O)c(C=O)c2c(O)c1-c1c(C)cc2c(C(C)C)c(O)c(O)c(C=O)c2c1O [Gossypol (acetic acid)],99.3
5,O=C(O)c1nn(Cc2ccc(Cl)cc2Cl)c2ccccc12 [Lonidamine],90.9
6,O=c1c2ccccc2[se]n1-c1ccccc1 [Ebselen],99.8
7,O=c1[nH]c2ccccc2n1C1CCN(CCCC(c2ccc(F)cc2)c2ccc(F)cc2)CC1 [Pimozide],100
8,Cc1cc2c(C(C)C)c(O)c(O)c(C=O)c2c(O)c1-c1c(C)cc2c(C(C)C)c(O)c(O)c(C=O)c2c1O [(R)-(-)-Gossypol acetic acid],96
9,c1ccc2c(c1)Sc1ccccc1N2CC1CN2CCC1CC2 (stereo not drawn) [Mequitazine],99.3
10,O=C(CNC(=O)c1ccc(C2=NOC(c3cc(Cl)cc(C(F)(F)F)c3)(C(F)(F)F)C2)c2ccccc12)NCC(F)(F)F (stereo not drawn) [Afoxolaner],100
11,Cc1cc2c(C(C)C)c(O)c(O)c(C=O)c2c(O)c1-c1c(C)cc2c(C(C)C)c(O)c(O)c(C=O)c2c1O [Gossypol],98.4
12,CC[C@H](C)C1O[C@]2(C=C[C@@H]1C)C[C@@H]1C[C@@H](C/C=C(\C)[C@@H](O[C@H]3C[C@H](OC)[C@@H](O[C@H]4C[C@H](OC)[C@H](NC)[C@H](C)O4)[C@H](C)O3)[C@@H](C)/C=C/C=C3\CO[C@@H]4[C@H](O)C(C)=C[C@@H](C(=O)O1)[C@]34O)O2 (stereo partly drawn) [Emamectin (Benzoate)],98
13,C[S+]([O-])CCCCN=C=S (stereo not drawn) [Sulforaphane],97.9
